Source: PubChem BioAssay (NCATS)
Values joined by “and” are separate entries in the source; they are usually repeats but may differ in a detail not shown here. Equal values may be shown once. Results filed as inconclusive are left out. The source holds several records for some structures; these can differ, active in one and inactive in another. Active and inactive are the calls of the source. The call rests on the fitted dose curve; in most records, active means well fitted curve in the direction sought with a large enough effect; inconclusive means small, poorly fitted or top-dose-only effect, or another doubt; inactive means no such curve, though single readings can be large; an effect the other way counts as inactive or inconclusive.

How the values were obtained:
TAB113 = assay: qHTS profiling for inhibitors of Plasmodium falciparum proliferation (AID 504749); further: nearly all actives have a fitted effect of over 60% in size; further: potency means the concentration at half of the fitted maximal effect; conditions: P. falciparum in erythrocytes, SYBR Green DNA, 72 h; series mostly up to 28.7 µM
Summary of the method: (§1)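 Infected RBCs, 0.3% parasitemia/2.5% Hct final; cpd 72 h, 37 C, 5% CO2; lysis buffer with saponin/triton/SYBR Green I, o/n RT dark; FI 485/535; norm. to artemisinin (0.29 uM) and DMSO.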

W2 = assay: as above; conditions: P. falciparum in erythrocytes, SYBR Green DNA, 72 h; series mostly up to 28.7 µM
Summary of the method: as §1

CRL-7250 [1] = assay: Cytotoxic Profiling of Annotated Libraries Using Quantitative High-Throughput Screening (AID 1296008); conditions: Five cell lines viability, CellTiter-Glo ATP luminescence, 48-72 h; max response: stronger effect = lower value; further: nearly all actives have a fitted effect of over 60% in size; further: potency means the concentration at half of the fitted maximal effect; on max response: on the % scale 0 is the no-effect control and ±100 the full control effect
Summary of the method: (§2)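 Cytotoxicity was measured as CellTiter-Glo ATP luminescence, read after 10 min at room temperature. Compound treatment of the cells lasted 48 or 72 hr at 37 degrees Celsius in a qHTS format.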

HEK293 = assay: as above; conditions: Five cell lines viability, CellTiter-Glo ATP luminescence, 48-72 h; max response: stronger effect = lower value
Summary of the method: as §2

HaCat [2] = assay: as above; conditions: Five cell lines viability, CellTiter-Glo ATP luminescence, 48-72 h; max response: stronger effect = lower value
Summary of the method: as §2

KB-3-1 = assay: as above; conditions: Five cell lines viability, CellTiter-Glo ATP luminescence, 48-72 h; max response: stronger effect = lower value
Summary of the method: as §2

NIH3T3 [3] = assay: as above; conditions: Five cell lines viability, CellTiter-Glo ATP luminescence, 48-72 h; max response: stronger effect = lower value
Summary of the method: as §2

HACAT [4] = assay: qHTS assay to identify novel small-molecules to repurpose for Merkel cell carcinoma treatment (AID 1296009); conditions: MCC and control cell lines, CellTiter-Glo viability, 72 h; at 44.8 µM (top of the series) unless noted; further: nearly all actives have a fitted effect of over 60% in size; further: potency means the concentration at half of the fitted maximal effect
Summary of the method: (§3)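 72 hr, 37 degree celsius; NPC 8-pt / MIPE 11-pt dose response; compound pinned in DMSO; CellTiter-Glo, 10 min RT, luminescence; normalized to no-cell and DMSO controls.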

MCC-13 = assay: as above; conditions: MCC and control cell lines, CellTiter-Glo viability, 72 h; series mostly up to 46 µM
Summary of the method: as §3

MKL-1 = assay: as above; conditions: MCC and control cell lines, CellTiter-Glo viability, 72 h; series mostly up to 46 µM
Summary of the method: as §3

MKL-2 = assay: as above; conditions: MCC and control cell lines, CellTiter-Glo viability, 72 h; series mostly up to 46 µM
Summary of the method: as §3

UISO = assay: as above; conditions: MCC and control cell lines, CellTiter-Glo viability, 72 h; series mostly up to 46 µM
Summary of the method: as §3

WaGa = assay: as above; conditions: MCC and control cell lines, CellTiter-Glo viability, 72 h; series mostly up to 46 µM
Summary of the method: as §3

C33A = assay: Primary qHTS to identify gynecologic anti-cancer compounds using libraries of approved drugs and bioactive compounds (AID 1345084); conditions: Gynecologic cancer cell panel viability, ATPlite luminescence, 48 h; series mostly up to 57.5 µM; further: on the % scale 0 is the no-effect control and ±100 the full control effect; nearly all actives have a fitted effect of over 55% in size
Summary of the method: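 In this quantitative HTS, cell killing is estimated from loss of ATP-dependent luciferase light. Cells see five compound concentrations over a 48 h exposure.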

TAB109 = assay: qHTS profiling for inhibitors of Plasmodium falciparum proliferation (AID 504749); further: nearly all actives have a fitted effect of over 60% in size; further: potency means the concentration at half of the fitted maximal effect; conditions: P. falciparum in erythrocytes, SYBR Green DNA, 72 h; series mostly up to 28.7 µM
Summary of the method: as §1

TAB165 = assay: as above; conditions: P. falciparum in erythrocytes, SYBR Green DNA, 72 h; series mostly up to 28.7 µM
Summary of the method: as §1

MCC-26 = assay: qHTS assay to identify novel small-molecules to repurpose for Merkel cell carcinoma treatment (AID 1296009); conditions: MCC and control cell lines, CellTiter-Glo viability, 72 h; series mostly up to 46 µM; further: nearly all actives have a fitted effect of over 60% in size; further: potency means the concentration at half of the fitted maximal effect
Summary of the method: as §3

HEK293T = assay: as above; conditions: MCC and control cell lines, CellTiter-Glo viability, 72 h; at 44.8 µM (top of the series)
Summary of the method: as §3

CRL-7250 [5] = assay: as above; conditions: MCC and control cell lines, CellTiter-Glo viability, 72 h; series mostly up to 44.8 µM
Summary of the method: as §3

NIH3T3 [6] = assay: as above; conditions: MCC and control cell lines, CellTiter-Glo viability, 72 h; at 44.8 µM (top of the series) unless noted
Summary of the method: as §3

CC(CCc1ccccc1)NC(C)C(O)c1ccc(O)cc1 (stereo unspecified)
active: Potency (W2) 4.26 µM
inactive: Potency (TAB113) | max response (CRL-7250 [1]) -12.9% | max response (HEK293) -17.5% | outcome (HaCat [2]) | max response (KB-3-1) -11.3% | max response (NIH3T3 [3]) -21.3% | outcome (HACAT [4]) | Potency (MCC-13) | Potency (MKL-1) | Potency (MKL-2) | Potency (UISO) | Potency (WaGa) | Potency (C33A)

NCC(O)c1ccc(O)cc1 (stereo unspecified)
inactive: Potency (TAB109) | Potency (TAB113) | Potency (TAB165) | max response (CRL-7250 [1]) 4.85% | max response (HEK293) 4.81% | max response (HaCat [2]) -2.74% | max response (KB-3-1) -4.37% | max response (NIH3T3 [3]) -5.72% | Potency (MCC-13) | Potency (MKL-1) | Potency (MKL-2) | Potency (UISO) | Potency (WaGa) | Potency (C33A)

Oc1cccc2cccnc12
21.7 µM (active) and inactive: Potency (MCC-26)
38.6 µM (active) and inactive: Potency (WaGa)
12.2 µM (active) and inactive: Potency (MKL-1)
4.86 µM (active) and inactive: Potency (MKL-2)
active: Potency (NIH3T3 [3]) 19.3 µM
inactive: Potency (TAB109) | Potency (TAB113) | Potency (TAB165) | Potency (W2) | max response (CRL-7250 [1]) 3.76% | max response (HaCat [2]) 4.28% | max response (KB-3-1) 22% and 11.8% and -4.11% | max response (NIH3T3 [3]) 4.09% | Potency (MCC-13) | Potency (C33A)
10.9 µM (active) and inactive: Potency (UISO)

COC1(CS(=O)c2ccccc2)CCN(CCc2c[nH]c3ccc(F)cc23)CC1 (stereo unspecified)
inactive: max response (CRL-7250 [1]) -22.3% | max response (HEK293) -11.2% | max response (HaCat [2]) -21.9% | max response (KB-3-1) -9.1% | max response (NIH3T3 [3]) -8% | Potency (MCC-13) | Potency (MCC-26) | Potency (MKL-1) | Potency (MKL-2) | Potency (UISO) | Potency (WaGa)

CCOP(=S)(OCC)Oc1cc(C)nc(C(C)C)n1
inactive: Potency (TAB109) | Potency (TAB113) | Potency (TAB165) | Potency (W2) | max response (CRL-7250 [1]) 1.07% | outcome (HEK293) | max response (HaCat [2]) 0.572% | max response (KB-3-1) 7.03% | max response (NIH3T3 [3]) -12% | outcome (HEK293T) | Potency (MCC-13) | Potency (MCC-26) | Potency (MKL-1) | Potency (MKL-2) | Potency (UISO) | Potency (WaGa) | Potency (C33A)

CC(O)(CS(=O)(=O)c1ccc(F)cc1)C(=O)Nc1ccc(C#N)c(C(F)(F)F)c1 (stereo unspecified)
active: Potency (MKL-2) 4.18 µM | Potency (WaGa) 8.33 µM
inactive: outcome (CRL-7250 [1]) | outcome (HaCat [2]) | max response (KB-3-1) 4.8% and -10.6% | max response (NIH3T3 [3]) 2.23% | outcome (NIH3T3 [3]) | outcome (CRL-7250 [5]) | outcome (HACAT [4]) | outcome (NIH3T3 [6]) | Potency (C33A)

Cc1ccc(-c2nc3ccc(C)cn3c2CC(=O)N(C)C)cc1
inactive: Potency (TAB109) | Potency (TAB113) | Potency (TAB165) | Potency (W2) | max response (CRL-7250 [1]) 3.97% | max response (HEK293) -21.2% | max response (HaCat [2]) -0.388% | max response (KB-3-1) 2.97% | max response (NIH3T3 [3]) -7.47% | Potency (MCC-13) | Potency (MKL-1) | Potency (MKL-2) | Potency (UISO) | Potency (WaGa) | Potency (C33A)

Nc1ccncc1
inactive: Potency (TAB109) | Potency (TAB113) | Potency (TAB165) | Potency (W2) | max response (CRL-7250 [1]) 4.16% | outcome (HaCat [2]) | max response (KB-3-1) 14.9% | max response (NIH3T3 [3]) 2.18% | outcome (HACAT [4]) | Potency (MCC-13) | Potency (MCC-26) | Potency (MKL-1) | Potency (MKL-2) | Potency (UISO) | Potency (WaGa) | Potency (C33A)

O=C(O)c1ccc2[nH]cc(CCCCN3CC=C(c4ccccc4)CC3)c2c1
inactive: Potency (TAB109) | Potency (TAB113) | Potency (TAB165) | max response (CRL-7250 [1]) -7.24% | outcome (HaCat [2]) | max response (KB-3-1) -2.41% | outcome (NIH3T3 [3]) | outcome (HACAT [4]) | Potency (MCC-13) | Potency (MCC-26) | Potency (MKL-1) | Potency (MKL-2) | outcome (NIH3T3 [6]) | Potency (UISO) | Potency (WaGa) | Potency (C33A)

C[C@@H]1[C@@H](C(=O)C[C@H]2O[C@@H]3O[C@]4(C)CC[C@@H]5[C@H](C)CC[C@@H]([C@H]2C)[C@@]35OO4)O[C@@H]2O[C@]3(C)CC[C@H]4[C@H](C)CC[C@@H]1[C@@]24OO3
active: Potency (CRL-7250 [1]) 4.18 µM | Potency (HEK293) 0.332 µM | Potency (HaCat [2]) 5.26 µM | Potency (MKL-1) 14.8 µM | Potency (MKL-2) 0.662 µM | Potency (UISO) 372 nM | Potency (WaGa) 2.64 µM

Cc1ccc(S(=O)(=O)N[C@@H](CCCCN)C(=O)CCl)cc1
active: Potency (TAB109) 11.2 µM
inactive: max response (CRL-7250 [1]) 3.77% | outcome (HaCat [2]) | max response (KB-3-1) 32.5% | outcome (NIH3T3 [3]) | outcome (HACAT [4]) | Potency (MCC-13) | Potency (MKL-1) | Potency (MKL-2) | outcome (NIH3T3 [6]) | Potency (UISO) | Potency (WaGa) | Potency (C33A)

C=CCN1CC[C@]23c4c5ccc(O)c4O[C@H]2C(=O)CC[C@@]3(O)[C@H]1C5
inactive: max response (CRL-7250 [1]) -3.06% | max response (HEK293) -4.65% | max response (HaCat [2]) -19.7% | max response (KB-3-1) -7.11% and -7.3% | max response (NIH3T3 [3]) -3.86% | Potency (MCC-13) | Potency (MKL-1) | Potency (MKL-2) | Potency (UISO) | Potency (WaGa) | Potency (C33A)
